{
  "source": "the supplement of paper PMC11732987",
  "about": "“Enantioselective OTUD7B fragment discovery through chemoproteomics screening and high-throughput optimisation” (Communications Chemistry, 2025)",
  "assay_in_all_cases": "log2 ratio of Biotin-Ahx-Ub-VS probe labelling (fragment/DMSO); higher = less target engagement (more negative = stronger competition), active = hit call of the paper (q ≤ 0.05, log2 ratio ≤ -1)",
  "conditions_in_all_cases": "compound concentration: 200 uM; treatment time: 3 h",
  "key": {"OTUD6B": {"biological_target": "T1, OTUD6B (UniProt Q8N6M0)", "T1 sequence (whole entry)": "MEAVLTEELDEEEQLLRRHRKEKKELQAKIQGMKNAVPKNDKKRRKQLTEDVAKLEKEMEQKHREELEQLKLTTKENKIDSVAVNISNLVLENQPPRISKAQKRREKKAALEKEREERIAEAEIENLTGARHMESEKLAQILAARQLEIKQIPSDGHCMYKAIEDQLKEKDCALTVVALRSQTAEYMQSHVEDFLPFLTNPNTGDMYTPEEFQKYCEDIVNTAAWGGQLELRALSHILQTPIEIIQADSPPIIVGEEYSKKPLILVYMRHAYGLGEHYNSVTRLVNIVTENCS", "summary_of_the_method": "(§1)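 HEK293T lysate, 495 µg per sample in Tris/CHAPS/IGEPAL buffer with protease inhibitors, was treated in triplicate with fragment at 200 µM or vehicle for 3 h and then with Biotin-Ahx-Ub-VS at 0.5 µM final for 1 h. Labelled DUBs were NeutrAvidin-enriched, digested with LysC and trypsin, and run by diaPASEF LC-MS/MS. Spectronaut label-free quantities were global-median-normalised, and values are average log2 fragment/vehicle ratios by unpaired t-test on proteins with ≥2 unique peptides.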"}, "OTUD7B": {"biological_target": "T2, OTUD7B (UniProt Q6GQQ9)", "T2 sequence (whole entry)": "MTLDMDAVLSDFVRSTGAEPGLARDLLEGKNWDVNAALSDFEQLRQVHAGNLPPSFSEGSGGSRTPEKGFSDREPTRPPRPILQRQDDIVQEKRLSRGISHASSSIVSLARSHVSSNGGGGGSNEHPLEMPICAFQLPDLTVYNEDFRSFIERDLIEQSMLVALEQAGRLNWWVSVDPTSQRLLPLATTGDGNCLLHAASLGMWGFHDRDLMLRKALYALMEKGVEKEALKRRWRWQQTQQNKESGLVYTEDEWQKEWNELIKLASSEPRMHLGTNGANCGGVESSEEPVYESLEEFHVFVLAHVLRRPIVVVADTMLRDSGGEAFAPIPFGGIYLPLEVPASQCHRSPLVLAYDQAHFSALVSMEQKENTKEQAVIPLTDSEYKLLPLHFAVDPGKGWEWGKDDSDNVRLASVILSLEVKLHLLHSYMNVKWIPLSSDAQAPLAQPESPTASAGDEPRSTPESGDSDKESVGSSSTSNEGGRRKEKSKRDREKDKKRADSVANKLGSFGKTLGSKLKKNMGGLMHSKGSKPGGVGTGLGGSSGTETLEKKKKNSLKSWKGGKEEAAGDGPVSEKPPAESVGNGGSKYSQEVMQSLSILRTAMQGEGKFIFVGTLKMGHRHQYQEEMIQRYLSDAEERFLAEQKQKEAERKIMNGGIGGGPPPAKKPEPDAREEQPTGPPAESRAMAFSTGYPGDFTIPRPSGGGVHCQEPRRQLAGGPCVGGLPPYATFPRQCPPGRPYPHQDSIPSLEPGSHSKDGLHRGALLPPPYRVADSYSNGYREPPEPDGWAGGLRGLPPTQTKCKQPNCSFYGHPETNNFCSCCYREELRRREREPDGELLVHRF", "summary_of_the_method": "as §1"}, "PRPF8": {"biological_target": "PRPF8 (UniProt Q6P2Q9)", "summary_of_the_method": "as §1"}, "PSMD7": {"biological_target": "T3, PSMD7 (UniProt P51665)", "T3 sequence (whole entry)": "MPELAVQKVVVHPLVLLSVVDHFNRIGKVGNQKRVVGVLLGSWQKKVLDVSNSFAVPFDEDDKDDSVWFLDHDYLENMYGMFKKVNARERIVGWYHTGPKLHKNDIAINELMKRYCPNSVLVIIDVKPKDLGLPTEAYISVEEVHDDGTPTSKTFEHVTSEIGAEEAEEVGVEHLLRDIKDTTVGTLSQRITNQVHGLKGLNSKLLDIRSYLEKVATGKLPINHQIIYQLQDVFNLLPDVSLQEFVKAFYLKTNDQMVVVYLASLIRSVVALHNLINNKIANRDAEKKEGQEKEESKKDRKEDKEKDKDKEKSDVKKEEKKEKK", "summary_of_the_method": "as §1"}, "UCHL1": {"biological_target": "UCHL1 (UniProt P09936)", "sequence (P09936 whole entry, looked up)": "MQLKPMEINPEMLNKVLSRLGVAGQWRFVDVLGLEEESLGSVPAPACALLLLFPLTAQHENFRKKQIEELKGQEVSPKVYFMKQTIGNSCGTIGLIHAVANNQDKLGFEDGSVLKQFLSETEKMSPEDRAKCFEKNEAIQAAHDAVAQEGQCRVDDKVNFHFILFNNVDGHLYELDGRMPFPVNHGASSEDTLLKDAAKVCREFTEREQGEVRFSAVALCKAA", "summary_of_the_method": "as §1"}, "UCHL3": {"biological_target": "T4, UCHL3 (UniProt P15374)", "T4 sequence (whole entry)": "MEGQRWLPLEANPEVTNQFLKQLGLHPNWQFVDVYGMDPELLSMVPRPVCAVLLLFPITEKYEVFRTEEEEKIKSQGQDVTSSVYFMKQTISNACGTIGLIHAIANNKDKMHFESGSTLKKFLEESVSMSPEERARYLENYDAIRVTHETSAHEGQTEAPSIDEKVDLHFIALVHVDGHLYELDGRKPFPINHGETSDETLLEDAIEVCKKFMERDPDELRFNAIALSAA", "summary_of_the_method": "as §1"}, "UCHL5": {"biological_target": "T5, UCHL5 (UniProt Q9Y5K5)", "T5 sequence (whole entry)": "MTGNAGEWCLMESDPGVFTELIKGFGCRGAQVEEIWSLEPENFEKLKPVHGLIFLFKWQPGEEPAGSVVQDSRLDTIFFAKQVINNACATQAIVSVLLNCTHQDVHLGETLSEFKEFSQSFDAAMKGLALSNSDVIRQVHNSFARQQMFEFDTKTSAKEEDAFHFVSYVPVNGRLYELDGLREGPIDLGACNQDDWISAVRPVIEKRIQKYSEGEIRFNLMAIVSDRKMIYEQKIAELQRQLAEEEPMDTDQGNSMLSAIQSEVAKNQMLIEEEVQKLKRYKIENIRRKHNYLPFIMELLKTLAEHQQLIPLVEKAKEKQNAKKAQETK", "summary_of_the_method": "as §1"}, "USP10": {"biological_target": "USP10 (UniProt Q14694)", "sequence (Q14694 whole entry)": "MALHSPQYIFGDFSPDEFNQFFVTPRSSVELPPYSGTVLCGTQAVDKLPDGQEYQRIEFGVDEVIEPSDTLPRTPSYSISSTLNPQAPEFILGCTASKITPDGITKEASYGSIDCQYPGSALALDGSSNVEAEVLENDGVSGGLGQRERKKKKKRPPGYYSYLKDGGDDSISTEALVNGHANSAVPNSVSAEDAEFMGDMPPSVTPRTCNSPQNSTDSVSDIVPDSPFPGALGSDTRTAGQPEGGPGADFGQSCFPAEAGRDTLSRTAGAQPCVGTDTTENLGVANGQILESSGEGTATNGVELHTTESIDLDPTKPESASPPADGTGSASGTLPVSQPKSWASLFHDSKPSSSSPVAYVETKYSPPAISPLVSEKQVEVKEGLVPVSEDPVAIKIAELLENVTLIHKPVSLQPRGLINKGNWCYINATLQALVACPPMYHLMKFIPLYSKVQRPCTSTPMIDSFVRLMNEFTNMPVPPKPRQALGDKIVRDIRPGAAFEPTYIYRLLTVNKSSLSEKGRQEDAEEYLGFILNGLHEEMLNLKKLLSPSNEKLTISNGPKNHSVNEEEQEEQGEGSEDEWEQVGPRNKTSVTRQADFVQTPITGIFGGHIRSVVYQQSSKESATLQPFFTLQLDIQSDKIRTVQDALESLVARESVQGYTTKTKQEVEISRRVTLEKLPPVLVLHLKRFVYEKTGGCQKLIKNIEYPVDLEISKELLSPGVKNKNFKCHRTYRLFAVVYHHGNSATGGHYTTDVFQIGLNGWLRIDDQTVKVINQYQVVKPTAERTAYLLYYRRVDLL", "summary_of_the_method": "as §1"}, "USP15": {"biological_target": "T6, USP15 (UniProt Q9Y4E8)", "T6 sequence (whole entry)": "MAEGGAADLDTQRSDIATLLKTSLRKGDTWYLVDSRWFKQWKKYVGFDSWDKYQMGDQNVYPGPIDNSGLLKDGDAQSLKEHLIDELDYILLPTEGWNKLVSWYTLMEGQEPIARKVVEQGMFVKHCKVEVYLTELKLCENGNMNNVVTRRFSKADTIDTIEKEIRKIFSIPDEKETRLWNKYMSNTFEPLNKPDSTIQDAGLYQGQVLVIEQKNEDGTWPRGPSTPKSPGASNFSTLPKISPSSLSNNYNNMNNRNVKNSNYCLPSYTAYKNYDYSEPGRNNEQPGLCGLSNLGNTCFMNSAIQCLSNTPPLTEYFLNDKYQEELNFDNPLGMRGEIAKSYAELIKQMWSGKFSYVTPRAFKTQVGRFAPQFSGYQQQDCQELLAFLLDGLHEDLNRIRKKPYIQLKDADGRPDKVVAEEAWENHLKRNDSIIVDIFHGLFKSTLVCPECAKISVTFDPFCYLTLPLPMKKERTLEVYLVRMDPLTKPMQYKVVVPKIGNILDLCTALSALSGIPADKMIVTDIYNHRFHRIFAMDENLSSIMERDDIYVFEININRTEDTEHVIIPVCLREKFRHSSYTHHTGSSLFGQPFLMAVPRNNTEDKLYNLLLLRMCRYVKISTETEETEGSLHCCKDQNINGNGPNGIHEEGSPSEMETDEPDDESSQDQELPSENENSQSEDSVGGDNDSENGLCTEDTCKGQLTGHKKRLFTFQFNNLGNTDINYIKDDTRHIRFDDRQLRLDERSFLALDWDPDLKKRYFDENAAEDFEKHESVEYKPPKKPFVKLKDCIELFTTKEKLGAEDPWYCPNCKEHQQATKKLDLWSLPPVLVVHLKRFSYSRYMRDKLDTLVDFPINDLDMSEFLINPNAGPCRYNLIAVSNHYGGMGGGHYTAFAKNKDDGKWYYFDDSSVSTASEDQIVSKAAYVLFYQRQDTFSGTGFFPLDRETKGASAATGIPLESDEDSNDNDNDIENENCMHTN", "summary_of_the_method": "as §1"}, "USP16": {"biological_target": "USP16 (UniProt Q9Y5T5)", "sequence (Q9Y5T5 whole entry, looked up)": "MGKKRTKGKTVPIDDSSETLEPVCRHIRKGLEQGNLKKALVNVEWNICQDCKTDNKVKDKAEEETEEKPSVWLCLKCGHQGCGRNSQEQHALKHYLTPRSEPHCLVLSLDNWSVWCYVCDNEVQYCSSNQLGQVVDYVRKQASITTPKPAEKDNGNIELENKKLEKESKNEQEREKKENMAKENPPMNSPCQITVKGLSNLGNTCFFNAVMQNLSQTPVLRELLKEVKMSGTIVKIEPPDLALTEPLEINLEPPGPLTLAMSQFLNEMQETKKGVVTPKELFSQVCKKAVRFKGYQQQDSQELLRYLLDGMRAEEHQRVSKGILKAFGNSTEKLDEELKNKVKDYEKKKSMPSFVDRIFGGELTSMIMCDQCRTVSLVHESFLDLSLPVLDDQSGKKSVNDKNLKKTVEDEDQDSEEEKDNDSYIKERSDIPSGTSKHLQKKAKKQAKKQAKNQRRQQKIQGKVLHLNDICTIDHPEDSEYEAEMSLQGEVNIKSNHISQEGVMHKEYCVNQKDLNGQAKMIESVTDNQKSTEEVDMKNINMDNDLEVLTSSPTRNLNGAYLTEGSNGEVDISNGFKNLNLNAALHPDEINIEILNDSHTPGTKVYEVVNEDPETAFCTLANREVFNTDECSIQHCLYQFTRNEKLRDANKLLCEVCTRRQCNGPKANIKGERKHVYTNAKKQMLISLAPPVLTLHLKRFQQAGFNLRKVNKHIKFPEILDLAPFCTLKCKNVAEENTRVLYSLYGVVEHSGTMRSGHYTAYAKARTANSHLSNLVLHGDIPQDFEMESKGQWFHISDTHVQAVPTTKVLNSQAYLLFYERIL", "summary_of_the_method": "as §1"}},
  "note": "A number with no mark means an inactive call.",
  "data": [
    {"molecule": "O=C(CCl)N1CCc2nc[nH]c2C1c1ccc(Cl)cc1", "note": "(stereo not given)", "values": [
      {"measurement": "log2 ratio of Biotin-Ahx-Ub-VS probe labelling", "setting": "OTUD6B", "value": -0.263},
      {"measurement": "log2 ratio of Biotin-Ahx-Ub-VS probe labelling", "setting": "OTUD7B", "value": "-1.05 (active)"},
      {"measurement": "log2 ratio of Biotin-Ahx-Ub-VS probe labelling", "setting": "PRPF8", "value": -0.0118},
      {"measurement": "log2 ratio of Biotin-Ahx-Ub-VS probe labelling", "setting": "PSMD7", "value": -0.165},
      {"measurement": "log2 ratio of Biotin-Ahx-Ub-VS probe labelling", "setting": "UCHL1", "value": -0.466},
      {"measurement": "log2 ratio of Biotin-Ahx-Ub-VS probe labelling", "setting": "UCHL3", "value": 0.28},
      {"measurement": "log2 ratio of Biotin-Ahx-Ub-VS probe labelling", "setting": "UCHL5", "value": -0.221},
      {"measurement": "log2 ratio of Biotin-Ahx-Ub-VS probe labelling", "setting": "USP10", "value": -0.161},
      {"measurement": "log2 ratio of Biotin-Ahx-Ub-VS probe labelling", "setting": "USP15", "value": -0.182},
      {"measurement": "log2 ratio of Biotin-Ahx-Ub-VS probe labelling", "setting": "USP16", "value": -0.287}
    ]}
  ]
}
